Screening results from PubChem.
An excerpt weighted towards active compounds, which were near 1.3% of everything screened.
Sa ugtP lethal – growth inhibition of ugtP-null S. aureus, primary screen, RN4220 ugtP deletion, OD600. 16 h. growth inhibition, % (no concentration beside the values). actives 0.54% (n = 330,000); in the data active = growth inhibition above about 68%;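 note: plate controls were untreated wells for no effect and antibiotic for full effect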
Mtb hypoxia rep – PubChem AID 1159583; M. tuberculosis hypoxia-regulated fluorescent reporter, fluorescence; fluorescence inhibition, % (no concentration beside the values); actives 0.1% (n = 300,000); in the data active = fluorescence inhibition mostly above about 23%, no sharp cut-off; inactive = mostly below about 17%
TcdB inh – TcdB glycohydrolase inhibitors, primary screen, biochemical, single point, plate reader; actives 0.24% (n = 350,000); TcdB glycohydrolase enzymatic assay; Toxin B (Clostridioides difficile), P18177; inhibition, % at 9.99 µM; AID 652162, 2013; in the data active = inhibition above about 10%
Sa RN4220 lethal – growth inhibition of S. aureus RN4220, primary screen, OD600. AID 1259311, 2017. actives 0.33% (n = 330,000). 16 h. inhibition, % (concentration not given with the values); in the data active = inhibition above about 85%;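 note: plate controls were untreated cells for no effect and reference antibiotic for full effect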
PfHsp40 rescue – rescue of yeast from PfHsp40 toxicity, primary screen, S. cerevisiae, ATP luminescence; S. cerevisiae expressing PfHsp40, growth rescue; growth rescue, % at 12.5 µM; actives 0.68% (n = 340,000); AID 504582, 2011; in the data active = growth rescue above about 28%, passing the limit was not always enough;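 note: yeast W303a lacking pdr1 and pdr3 grown in galactose medium; growth measured after three days at 30 °C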
MazF activator – activators of E. coli MazEF toxin-antitoxin RNase, primary screen, biochemical, fluorescence, uHTS | Endoribonuclease toxin MazF (Escherichia coli (strain K12)), P0AE70 | FAM/BHQ RNA-DNA oligo cleavage fluorescence, 5 h | activation, % at 20 µM | actives 0.32% (n = 350,000) | AID 504720, 2011; in the data active = activation above about 50%
* hit, by the source's call; ? = inconclusive; · = no result shown; + = active, no number.

SMILES	Sa ugtP lethal	Mtb hypoxia rep	TcdB inh	Sa RN4220 lethal	PfHsp40 rescue	MazF activator
S=C(NCc1ccco1)NC1CCCc2ccccc21 (configuration not stated)	11.1	3.4	-0.6	-0.8	-0.3	-2.4
CCCCCCn1c(=O)c(C(=O)Nc2ncccc2C)c(O)c2ccccc21	88.6*	·	0.6	65.5	145.0*	6.3
CC(C)Cn1c(=O)c(C(=O)Nc2ccncc2)c(O)c2ccccc21	57.3	42.1*	-0.3	42.3	0.0	-102.4
CNC[C@@H]1Oc2ccc(NS(=O)(=O)c3cccs3)cc2C(=O)N([C@H](C)CO)C[C@@H]1C	·	·	1.0	·	·	·
CC#CCN1c2ccccc2[C@]23CC(C(=O)OC)N(C(=O)c4cc(C)oc4C)C2=NC(C(=O)OC)=C(C(=O)OC)C13 (some centres not stated)	6.8	18.2	·	8.5	·	·
O=C(NC(=S)Nc1ccccc1Br)C1CC1	10.3	2.3	-0.6	4.7	0.2	-2.6
O=C1C2C3C=CC(C3)C2C(=O)N1CCCCN1C(=O)C2C3C=CC(C3)C2C1=O (configuration not stated)	-10.1	-2.2	·	-1.1	-1.1	-3.1
CCn1nccc1C(=O)Nc1cc(Cl)cc(Cl)c1	44.2	-0.7	·	4.9	63.0*	7.0
C[C@@H]1CN([C@H](C)CO)C(=O)c2cc(NC(=O)CCCN(C)C)ccc2O[C@@H](C)CCCCO[C@H]1CN(C)Cc1ccc2c(c1)OCO2	·	·	0.4	·	·	·
C[C@H]1CN([C@@H](C)CO)C(=O)Cc2cc(NC(=O)Cc3ccccc3)ccc2O[C@H]1CN(C)Cc1ccc(C(=O)O)cc1	·	·	0.7	·	·	·
CC(=O)Oc1c(I)cc(I)cc1C(=O)Nc1ccc(Cl)cc1	·	·	0.7	·	216.8*	-6.9
CCCCN(C(=O)CSc1nnc(-c2ccccc2)o1)c1c(N)n(CCC)c(=O)[nH]c1=O	3.0	29.5*	1.0	2.7	-0.9	3.3
C=CCc1ccc(OCC(O)COc2ccc(CC=C)cc2OC)c(OC)c1	12.4	·	·	-0.4	46.5*	-6.5
CCn1c2ccc(C)cc2c2nc3cc(C(=O)O)ccc3nc21	11.3	10.2	·	8.6	311.9*	-3.1
COc1cc(C(=O)Oc2cc(N)n(S(=O)(=O)c3ccc(F)cc3)n2)cc(OC)c1OC	6.3	6.6	1.0	0.8	-1.3	245.3*
Cn1c(N)c(C(C[N+](=O)[O-])c2c(F)cccc2Cl)c(=O)n(C)c1=O (configuration not stated)	9.8	·	-5.5	9.9	-1.1	16.0
Oc1[nH]c2ccc(Br)cc2c1N=Nc1ccc(F)cc1	-0.1	6.1	0.2	-11.9	1.1	564.3*
O=c1[nH]c(N/N=C/c2ccc(O)cc2)nc2ccccc12	·	·	8.8	·	1.1	51.0*
Cc1cc(C)cc(OCC(=O)Nc2ccc(F)cc2)c1	-3.6	17.6	·	9.5	0.6	-3.1
O=C1C(=O)c2cccc3cccc1c23	4.9	-2.0	1.5	2.2	1.9	9.9
COCCn1c(NC(=S)NC(=O)C2CC2)cc(=O)[nH]c1=O	0.8	0.6	23.0*	1.1	-1.3	1.7
CN1CCN(S(=O)(=O)c2ccc(NC(=S)NC(=O)c3ccccc3)cc2)CC1	46.4	·	·	-1.9	-0.6	-3.3
Cc1ccc(NS(=O)(=O)c2ccc(C)c(NC(=S)NCCN3CCOCC3)c2)c(C)c1	-4.0	8.8	16.5*	12.6	-0.5	2.8
CCOc1ccc(C=c2sc3nc(-c4ccco4)nn3c2=O)cc1OCC	5.2	·	·	-0.3	·	·
C[C@@H]1Cc2c(O)c(O)cc(O)c2C(=O)O1	-2.3	·	·	1.1	-0.1	0.6
SMILES	Sa ugtP lethal	Mtb hypoxia rep	TcdB inh	Sa RN4220 lethal	PfHsp40 rescue	MazF activator
Fc1ccccc1Nc1n[nH]c(=S)s1	-5.2	1.1	10.0*	2.3	-1.3	3.3
O=C(CNCc1ccccc1Cl)Nc1cc(S(=O)(=O)N2CCOCC2)ccc1Cl	14.5	3.7	-2.8	6.2	-0.3	2.7
CCCSc1ccc(C2C3C(=O)N(C)C(=O)C3[C@]3(C(=O)OC)CCCCN23)cc1OC (some centres not stated)	5.2	20.9	·	5.5	·	·
COC(=O)c1ccccc1NC(=O)NCc1ccccc1	-4.2	2.7	0.2	1.3	0.7	6.3
S=C(NC1CCCC1)N1CCN(c2cccc(Cl)c2)CC1	-9.8	5.4	0.8	1.9	46.5*	1.5
O=C(N/N=C/C(Cl)=C/c1ccc([N+](=O)[O-])cc1)C(=O)Nc1ccc(C(=O)O)cc1	·	·	0.5	·	84.6*	16.0
O=C(N/N=C(\c1ccccc1)c1ccccn1)c1ccccc1Cl	·	·	-0.9	·	8.7	5.4
CCn1c(O)c(N=NC(=O)c2ccc(CSc3nncn3C)cc2)c2ccccc21	0.6	42.0*	·	5.5	1.2	-2.0
CC(C(=O)O)N1c2cccc3cccc(c23)S1(=O)=O (configuration not stated)	4.3	-6.2	-0.9	3.9	-1.0	-8.9
COc1cccc(C(=O)NN=Cc2ccc(Oc3ccc([N+](=O)[O-])cn3)c(OC)c2)c1	7.9	-5.4	·	-1.2	·	·
Cc1cc(/C=c2\sc3nc4ccccc4n3c2=O)c(C)n1-c1ccc(C(=O)O)cc1	·	·	1.3	·	-0.3	-11.1
Cc1c(C(C)CC(C)O)oc(=O)c2c1Oc1c(C)c(C(C)CC(C)O)oc(=O)c1C2 (configuration not stated)	2.6	17.6	·	5.0	·	·
O=C(N=Nc1c(O)[nH]c2ccccc12)Nc1ccccc1	·	·	-3.2	·	1.7	-14.0
O=P(Oc1ccccc1)(Oc1ccccc1)C(O)c1ccc(Cl)cc1 (configuration not stated)	1.4	1.0	0.9	8.3	140.2*	-0.9
CCN1CCN(C2=CC3=CC(=C(C#N)C#N)CCC3CC2)CC1 (configuration not stated)	1.6	-214.2	·	4.0	0.4	+
Cc1ccc(-c2csc(NC(=O)c3ccccc3F)c2C(=O)O)cc1	-15.7	16.0	9.6	13.1	33.9*	-1.3
Cc1ccc(-c2[nH]c3cc(C(=O)NCCCn4ccnc4)ccc3c(=O)c2O)cc1	9.0	6.4	1.4	9.8	?	5.3
c1ccc2sc(NC3=NCN(Cc4ccc5c(c4)OCO5)CN3)nc2c1	-8.8	-4.5	·	5.8	0.6	9.1
COc1cccc2c1C(=O)c1c(O)c3c(c(O)c1C2=O)CC(O)(C(=O)CO)CC3OC1CC(N(C)C)C(O)C(C)O1 (configuration not stated)	·	·	-22.4	·	100.1*	-713.0
C[C@H](CO)N1C[C@H](C)[C@@H](CN(C)S(=O)(=O)c2ccccc2)Oc2cc(C#Cc3ccncc3)ccc2S1(=O)=O	·	·	-1.1	·	·	·
C[n+]1c2cc(N)ccc2cc2ccc(N)cc21	·	·	-1.5	·	228.1*	·
Cc1cc(C=c2sc3nc4ccccc4n3c2=O)c(C)n1-c1ccc(C(=O)O)cc1	100.2*	17.7	·	88.2	·	·
COC(=O)COC(=O)c1ccccc1NC(=O)c1ccccc1	7.2	-4.9	1.3	-0.7	245.4*	-5.5
